In PubChem BioAssay (EPA / NIEHS):
Calls of active or inactive are those of the source. How the source made its calls: active means hit-call score of the fitted dose curve at least 0.9, where 1 is the maximum; inactive means score below 0.9.

Experiments:
[1] = read-out: TIMP metallopeptidase inhibitor 2 (TIMP2), TIMP2 (gene 7077); test: BSK_KF3CT_TIMP2: BioMAP Diversity Plus: KF3CT Assay for TIMP metallopeptidase inhibitor 2 (TIMP2) Biomarker Activity (AID 2283071); conditions: primary human keratinocytes with fibroblasts; actives raise or lower the signal
How it was run: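 Cells: human keratinocytes co-cultured with foreskin fibroblasts. Treat with chemical, 24 h. Measure TIMP-2 by ELISA; fit curves bidirectionally vs DMSO baseline.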

[2] = read-out: Transforming growth factor beta 1 (TGFb1), TGFB1 (gene 7040); test: BSK_KF3CT_TGFb1: BioMAP Diversity Plus: KF3CT Assay for Transforming growth factor beta 1 (TGFb1) Biomarker Activity (AID 2283072); conditions: primary human keratinocytes with fibroblasts; actives raise or lower the signal
How it was run: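 Primary human skin cells (keratinocytes, foreskin fibroblasts) were co-cultured, exposed to test chemical and sampled at 24 h. TGF-b1 levels were measured by ELISA and fitted bidirectionally relative to DMSO.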

[3] = read-out: C-C motif chemokine 2 (Homo sapiens) (UniProt P13500); test: BSK_KF3CT_MCP1: BioMAP Diversity Plus: KF3CT Assay for Monocyte Chemoattractant Protein 1 (MCP1/CCL2) Biomarker Activity (AID 2283073); conditions: primary human keratinocytes with fibroblasts; actives raise or lower the signal
How it was run: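 ELISA read-out of MCP-1, 24 h post-dose, in primary human skin keratinocytes co-cultured with fibroblasts. Parallel SRB staining monitors cytotoxicity; changes fitted both directions relative to DMSO.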

[4] = read-out: Matrix Metallopeptidase 9 (MMP9), MMP9 (gene 4318); test: BSK_KF3CT_MMP9: BioMAP Diversity Plus: KF3CT Assay for Matrix Metallopeptidase 9 (MMP9) Biomarker Activity (AID 2283074); conditions: primary human keratinocytes with fibroblasts; actives raise or lower the signal;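 on AC50: MMP9 protein level quantified by ELISA in the co-culture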
How it was run: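 Human keratinocyte and foreskin fibroblast co-culture exposed to chemicals for 24 h; MMP9 biomarker measured by ELISA, bidirectional fitting relative to DMSO; cytotoxicity tracked by SRB total protein staining in parallel cultures.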

[5] = read-out: urokinase plasminogen activator (uPA), PLAU (gene 5328); test: BSK_KF3CT_uPA: BioMAP Diversity Plus: KF3CT Assay for urokinase plasminogen activator (uPA) Biomarker Activity (AID 2283075); conditions: primary human keratinocytes with fibroblasts; actives raise or lower the signal
How it was run: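 Primary human keratinocyte/foreskin fibroblast co-culture exposed to chemical; uPA measured by ELISA at 24 h. Bidirectional fit versus DMSO, with parallel SRB total-protein staining for cytotoxicity.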

CD40, CD40 (gene 958) [6] = test: BSK_LPS_CD40: BioMAP Diversity Plus: LPS Assay for CD40 Biomarker Activity (AID 2283076); conditions: primary human HUVEC with PBMC; actives raise or lower the signal
How it was run: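 In the LPS system of human endothelial cells with peripheral blood mononuclear cells, CD40 levels were read by ELISA 24 h post-treatment. Signal changes in either direction were fitted against the DMSO baseline, with parallel SRB protein staining.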

[7] = read-out: E-selectin (Homo sapiens) (UniProt P16581); test: BSK_LPS_Eselectin: BioMAP Diversity Plus: LPS Assay for Eselectin Biomarker Activity (AID 2283077); conditions: primary human HUVEC with PBMC; actives raise or lower the signal
How it was run: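 E-selectin ELISA on LPS-stimulated endothelial cell/PBMC co-cultures, read 24 h post-treatment; gains and losses fitted against DMSO. Parallel SRB staining (0.1% SRB after 10% TCA fixation, 560 nm) flags overt cytotoxicity.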

[8] = read-out: Interleukin-8 (IL8), CXCL8 (gene 3576); test: BSK_LPS_IL8: BioMAP Diversity Plus: LPS Assay for Interleukin-8 (IL8) Biomarker Activity (AID 2283078); conditions: primary human HUVEC with PBMC; actives raise or lower the signal
How it was run: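 ELISA read-out of IL-8 after 24 h chemical treatment of LPS-activated endothelial/PBMC human primary co-cultures. Changes either up or down relative to DMSO; overt cytotoxicity checked by sulforhodamine B staining in parallel wells.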

[9] = BSK_LPS_SRB: Viability Assessment in the BioMAP Diversity Plus: LPS Assay (AID 2283079); conditions: primary human HUVEC with PBMC;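 further: total protein by sulforhodamine B absorbance as a cytotoxicity measure; measured one day after compound addition; fitted in both directions against DMSO so loss or gain of signal counts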
How it was run: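 SRB viability endpoint: cells fixed with 10% TCA, stained with 0.1% SRB, read at 560 nm, 24 h post-dose. HUVEC/PBMC co-culture; signal change in either direction scored relative to DMSO.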

[10] = read-out: Interleukin-1 alpha (IL1a), IL1A (gene 3552); test: BSK_LPS_IL1a: BioMAP Diversity Plus: LPS Assay for Interleukin-1 alpha (IL1a) Biomarker Activity (AID 2283080); conditions: primary human HUVEC with PBMC; actives raise or lower the signal
How it was run: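 Readout is IL-1a level by ELISA, 24 h post-dose, fitted as gain or loss relative to DMSO. System: LPS-activated human primary co-culture of vascular endothelium and peripheral blood mononuclear cells, with parallel SRB total-protein cytotoxicity.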

[11] = read-out: Monocyte Chemoattractant Protein-1 (MCP1), CCL2 (gene 6347); test: BSK_LPS_MCP1: BioMAP Diversity Plus: LPS Assay for Monocyte Chemoattractant Protein-1 (MCP1) Biomarker Activity (AID 2283081); conditions: primary human HUVEC with PBMC; actives raise or lower the signal;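 on AC50: secreted MCP-1 protein quantified by ELISA in culture supernatant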
How it was run: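 Secreted MCP-1 read by ELISA at 24 h post-dosing in an LPS-activated co-culture of endothelial cells with peripheral blood mononuclear cells. Fits run in both directions, DMSO as baseline; parallel SRB staining tracks overt cytotoxicity.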

[12] = BSK_LPS_PGE2: BioMAP Diversity Plus: LPS Assay for Prostaglandin E2 (PGE2) Biomarker Activity (AID 2283082); conditions: primary human HUVEC with PBMC; actives raise or lower the signal;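 on AC50: secreted prostaglandin E2 measured by ELISA in LPS-stimulated co-culture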
How it was run: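 LPS-activated HUVEC/PBMC co-culture; cmpd dosed, 24 h; PGE2 by ELISA; bidirectional fit vs DMSO; SRB (0.1%, TCA-fixed, 560 nm) in parallel plates for overt cytotox.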

[13] = read-out: Macrophage colony-stimulating factor (MCSF), CSF1 (gene 1435); test: BSK_LPS_MCSF: BioMAP Diversity Plus: LPS Assay for Macrophage colony-stimulating factor (MCSF) Biomarker Activity (AID 2283083); conditions: primary human HUVEC with PBMC; actives raise or lower the signal
How it was run: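 Bidirectional fitting against DMSO was applied to M-CSF levels read by ELISA at 24 h post-dose. The system pairs human umbilical vein endothelium with peripheral blood mononuclear cells; parallel SRB staining tracked cytotoxicity.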

[14] = read-out: Tissue Factor, F3 (gene 2152); test: BSK_LPS_TissueFactor: BioMAP Diversity Plus: LPS Assay for Tissue Factor Biomarker Activity (AID 2283084); conditions: primary human HUVEC with PBMC; actives raise or lower the signal
How it was run: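 Compound was added to an endothelial cell/PBMC co-culture, and after 24 h tissue factor (CD142) was read by ELISA. Gain or loss of signal was fitted against a DMSO baseline, and parallel SRB staining (560 nm) tracked overt cytotoxicity.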

[15] = read-out: Tumor necrosis factor (Homo sapiens) (UniProt P01375); test: BSK_LPS_TNFa: BioMAP Diversity Plus: LPS Assay for Tumour Necrosis Factor alpha (TNFa) Biomarker Activity (AID 2283085); conditions: primary human HUVEC with PBMC; actives raise or lower the signal
How it was run: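 Read-out is ELISA of TNFa in primary human endothelial cell–PBMC co-cultures at 24 h after compound. Activity in either direction was fitted against DMSO.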

[16] = read-out: Vascular cell adhesion molecule 1 (VCAM1), VCAM1 (gene 7412); test: BSK_LPS_VCAM1: BioMAP Diversity Plus: LPS Assay for Vascular cell adhesion molecule 1 (VCAM1) Biomarker Activity (AID 2283086); conditions: primary human HUVEC with PBMC; actives raise or lower the signal
How it was run: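 HUVEC + PBMC co-culture, LPS system; compound 24 h; VCAM-1 by ELISA; bidirectional fit vs DMSO control; parallel SRB (0.1%, TCA-fixed, 560 nm) for cytotoxicity.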

CD38, CD38 (gene 952) = test: BSK_SAg_CD38: BioMAP Diversity Plus: SAg Assay for CD38 Biomarker Activity (AID 2283087); conditions: primary human HUVEC with PBMC; actives raise or lower the signal
How it was run: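 Human HUVEC plus PBMC co-culture stimulated with superantigen; CD38 measured by ELISA 24 h after chemical dosing. Fluorescence read-out, bidirectional fit against DMSO; cytotoxicity tracked in parallel by SRB and Alamar Blue.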

CD40, CD40 (gene 958) [17] = test: BSK_SAg_CD40: BioMAP Diversity Plus: SAg Assay for CD40 Biomarker Activity (AID 2283088); conditions: primary human HUVEC with PBMC; actives raise or lower the signal
How it was run: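 CD40 is measured by fluorescence ELISA in an endothelial/PBMC primary human co-culture at 24 h post-dose. Fitting is bidirectional, DMSO baseline. Parallel SRB staining (560 nm) flags cytotoxicity.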

CD69, CD69 (gene 969) = test: BSK_SAg_CD69: BioMAP Diversity Plus: SAg Assay for CD69 Biomarker Activity (AID 2283089); conditions: primary human HUVEC with PBMC; actives raise or lower the signal;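 on AC50: cell surface CD69 protein quantified by ELISA with fluorescence detection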
How it was run: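 ELISA, fluorescence read-out: CD69 on human umbilical vein endothelial cell + PBMC co-culture, 24 h post-dosing. Gain or loss of signal fitted bidirectionally against DMSO baseline.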

[18] = read-out: Monocyte Chemoattractant Protein-1 (MCP1), CCL2 (gene 6347); test: BSK_SAg_MCP1: BioMAP Diversity Plus: SAg Assay for Monocyte Chemoattractant Protein-1 (MCP1) Biomarker Activity (AID 2283090); conditions: primary human HUVEC with PBMC; actives raise or lower the signal
How it was run: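 MCP-1 levels in the endothelial–PBMC SAg co-culture were quantified by ELISA at 24 h post-dosing; both increases and decreases versus DMSO scored. Cytotoxicity monitored by SRB total protein in parallel cultures.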

Measured: AC50

Chain of E-selectin (Homo sapiens) (P16581 whole entry, looked up): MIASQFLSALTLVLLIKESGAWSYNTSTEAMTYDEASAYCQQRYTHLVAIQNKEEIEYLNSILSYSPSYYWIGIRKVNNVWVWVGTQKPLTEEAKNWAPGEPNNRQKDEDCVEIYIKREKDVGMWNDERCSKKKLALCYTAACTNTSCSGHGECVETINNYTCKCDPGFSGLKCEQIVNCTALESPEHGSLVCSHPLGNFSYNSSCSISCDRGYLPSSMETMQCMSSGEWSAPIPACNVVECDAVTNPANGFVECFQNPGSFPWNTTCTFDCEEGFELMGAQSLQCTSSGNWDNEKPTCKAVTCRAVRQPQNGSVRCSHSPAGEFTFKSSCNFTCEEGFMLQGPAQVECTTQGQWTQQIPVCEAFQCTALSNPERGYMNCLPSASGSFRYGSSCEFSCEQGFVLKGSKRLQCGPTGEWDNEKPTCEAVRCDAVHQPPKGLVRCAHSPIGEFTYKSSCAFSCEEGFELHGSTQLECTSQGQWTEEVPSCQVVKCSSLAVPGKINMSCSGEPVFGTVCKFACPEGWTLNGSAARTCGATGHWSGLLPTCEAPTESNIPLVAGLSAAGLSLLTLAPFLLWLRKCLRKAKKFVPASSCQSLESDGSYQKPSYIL
Chain of Tumor necrosis factor (Homo sapiens) (P01375 whole entry, looked up): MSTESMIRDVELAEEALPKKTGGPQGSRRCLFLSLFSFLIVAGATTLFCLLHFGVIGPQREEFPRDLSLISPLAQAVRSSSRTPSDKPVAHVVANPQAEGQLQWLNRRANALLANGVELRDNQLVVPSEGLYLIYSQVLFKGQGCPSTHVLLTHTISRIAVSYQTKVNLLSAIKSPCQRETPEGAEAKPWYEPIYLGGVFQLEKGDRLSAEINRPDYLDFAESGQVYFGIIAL

CCCCC(CC)COCCC#N (configuration not stated)
active: [11] 0.016 µM
inactive: all other assays above

CN(CCOc1ccc(CC2SC(=O)NC2=O)cc1)c1ccccn1 (configuration not stated)
active: [2] 0.016 µM | [4] 3.97 µM | [5] 0.016 µM | CD40, CD40 (gene 958) [6] 13 µM | [12] 0.121 µM | [14] 24.9 µM | CD38, CD38 (gene 952) 20 µM | CD40, CD40 (gene 958) [17] 20 µM | CD69, CD69 (gene 969) 20 µM | [18] 20 µM
inactive: [1] | [3] | [7] | [9] | [10] | [11] | [13] | [15] | [16]

N#Cc1ccc(CC(=NNC(=O)Nc2ccc(OC(F)(F)F)cc2)c2cccc(C(F)(F)F)c2)cc1
active: [1] 2.21 µM | [2] 0.463 µM | [12] 2.68 µM
not listed: [8]
inactive: all other assays above

CC(=O)/C=C/C1=C(C)CCCC1(C)C
not listed: [8]
inactive: all other assays above

CCn1c2ccccc2c2cc(N)ccc21
active: [1] 1.49 µM | CD40, CD40 (gene 958) [6] 5.63 µM | [10] 0.653 µM | [11] 1.24 µM | [12] 5.42 µM | [13] 7.37 µM | CD38, CD38 (gene 952) 4.91 µM | CD40, CD40 (gene 958) [17] 6.33 µM | CD69, CD69 (gene 969) 4.02 µM | [18] 1.85 µM
inactive: [2] | [3] | [4] | [5] | [7] | [9] | [14] | [15] | [16]

CC(C)(COC(=O)c1ccccc1)COC(=O)c1ccccc1
active: CD40, CD40 (gene 958) [6] 32 µM | [9] 31.3 µM | [13] 30.9 µM | [16] 26.2 µM | CD40, CD40 (gene 958) [17] 32.3 µM | CD69, CD69 (gene 969) 31.7 µM
inactive: all other assays above

O=C1CCCCCCCCCCCCCCO1
active: [1] 20 µM | [2] 20 µM | [3] 12.5 µM | [12] 3.97 µM | [16] 23.5 µM | CD69, CD69 (gene 969) 20 µM
inactive: all other assays above

O=[N+]([O-])c1cc(C(F)(F)F)ccc1Cl
not listed: [8]
inactive: all other assays above

CC1CCC(C(C)CS)CC1S (configuration not stated)
active: [1] 5.83 µM | [2] 7.37 µM | [3] 20 µM | [4] 24 µM | [5] 33.7 µM | CD40, CD40 (gene 958) [6] 20 µM | [7] 34.6 µM | [9] 29.4 µM | [10] 36.3 µM | [11] 33.5 µM | [13] 36.4 µM | [14] 30.9 µM | [16] 34.8 µM | CD38, CD38 (gene 952) 32.8 µM | CD40, CD40 (gene 958) [17] 31.6 µM | CD69, CD69 (gene 969) 30.8 µM | [18] 32.6 µM
inactive: [12] | [15]

CCc1c(C)cc(N)c(CC)c1N
inactive: all assays above

Cc1ccc(Nc2ccc(O)c3c2C(=O)c2ccccc2C3=O)cc1
active: [12] 1.06 µM | [15] 0.435 µM
not listed: [8]
inactive: all other assays above

c1ccc2c(c1)c1cccc3ccc4cccc2c4c31
active: [2] 0.0518 µM | [5] 0.0439 µM | [14] 0.369 µM
not listed: [8]
inactive: all other assays above

Nc1cc([N+](=O)[O-])ccc1Cl
inactive: all assays above
